Data from PubChem BioAssay AID2284198 (EPA ToxCast).
Calls of active or inactive are those of the source. How the source made its calls: active means hit-call score of the fitted dose curve at least 0.9, where 1 is the maximum; inactive means score below 0.9.

target: human Adenosine Transporter, SLC29A1 (gene 2030) (UniProt Q99808); test: ERF_TW_TR_hSLC35B3: Eurofins (ERF) Transporter Radioligand Binding LeadHunter Assay for human Adenosine Transporter Antagonism
Protocol: ERF_TW_TR_hSLC35B3 is a biochemical, single-readout assay that uses extracted gene-proteins in a cell-free assay. Measurements were taken 1 hour after chemical dosing in a 96-well plate. See Adenosine Human Transporter Binding (Antagonist Radioligand) Assay, Panlabs.ERF_TW_TR_hSLC35B3 is an assay component calculated from the ERF_TW_TR_hSLC35B3 assay. It is designed to measure radioligand binding using a type of binding reporter as detected by scintillation counting with radiometry technology.Data from the assay component ERF_TW_TR_hSLC35B3 was analyzed at the assay endpoint, ERF_TW_TR_hSLC35B3, in the positive analysis fitting direction relative to DMSO as the negative control and baseline of activity. Using a type of binding reporter, loss-of-signal activity can be used to understand changes in transporter binding as they relate to gene SLC29A1. To generalize the intended target to other relatable targets, this assay endpoint is annotated to the transporter intended target family, where the subfamily is nucleoside transporter.
This assay measures binding of [3H]Nitrobenzylthioinosine to sites associated with the transporter of adenosine. Human adenosine transporter membranes are prepared in Tris-HCl buffer pH 7.4. A 24 ug aliquot of membrane is incubated with 0.5 nM [3H]Nitrobenzylthioinosine for 60 minutes at 25C. Non-specific binding is estimated in the presence of 5 uM nitrobenzylthioinosine. Membranes are filtered and washed, the filters are then counted to determine [3H]Nitrobenzylthioinosine specifically bound. Compounds are screened at 10 uM.Test Sample Requirements: Minimum for 1) Screen: 25 ul of 10 mM stock -OR- 1 mg (pre-weighed). 2) Dose Response: 60 ul of 10 mM stock -OR- 1 mg (pre-weighed).

Chain of human Adenosine Transporter, SLC29A1 (gene 2030) (Q99808 whole entry, looked up): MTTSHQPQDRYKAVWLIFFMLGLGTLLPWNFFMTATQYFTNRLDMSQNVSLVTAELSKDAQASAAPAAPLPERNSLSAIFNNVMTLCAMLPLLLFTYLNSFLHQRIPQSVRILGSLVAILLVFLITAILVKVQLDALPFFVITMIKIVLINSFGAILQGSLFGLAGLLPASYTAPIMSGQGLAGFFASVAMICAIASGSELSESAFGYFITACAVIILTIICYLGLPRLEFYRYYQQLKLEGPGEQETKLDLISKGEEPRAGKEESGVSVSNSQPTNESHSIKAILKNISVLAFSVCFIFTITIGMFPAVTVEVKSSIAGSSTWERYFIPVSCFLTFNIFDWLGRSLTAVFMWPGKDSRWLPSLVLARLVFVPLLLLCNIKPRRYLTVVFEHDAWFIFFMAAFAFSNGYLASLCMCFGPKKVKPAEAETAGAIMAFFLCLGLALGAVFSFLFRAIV

SMILES | AC50
COc1cc(CCC(=O)CC(=O)CCc2ccc(O)c(OC)c2)ccc1O | 574 nM (active)
O=C(/C=C/c1ccc(O)cc1)CC(=O)/C=C/c1ccc(O)cc1 | 153 nM (active)
COc1cc(/C=C/C(=O)CC(=O)/C=C/c2ccc(O)c(OC)c2)ccc1O | 98 nM (active)
